From PMC7862700, “An all-to-all approach to the identification of sequence-specific readers for epigenetic DNA modifications on cytosine” come the findings set out here.

Common to all, as to assay: DAPPL (digital affinity profiling via proximity ligation, sequencing); 10 mM Tris-HCl pH 7.5, 50 mM NaCl, 1 mM DTT, 4% glycerol, room temperature, 30 min; GST-TFs on glutathione beads, 16-mer random dsDNA library, 0.1% formaldehyde crosslink after washing; high values mean tight binding
Details in all cases: protein: recombinant; tags: N-terminal GST; dsDNA, one strand shown

In assay [1] the target is T1, FLI1 (Homo sapiens, UniProt Q01543 1-452).
T1 sequence: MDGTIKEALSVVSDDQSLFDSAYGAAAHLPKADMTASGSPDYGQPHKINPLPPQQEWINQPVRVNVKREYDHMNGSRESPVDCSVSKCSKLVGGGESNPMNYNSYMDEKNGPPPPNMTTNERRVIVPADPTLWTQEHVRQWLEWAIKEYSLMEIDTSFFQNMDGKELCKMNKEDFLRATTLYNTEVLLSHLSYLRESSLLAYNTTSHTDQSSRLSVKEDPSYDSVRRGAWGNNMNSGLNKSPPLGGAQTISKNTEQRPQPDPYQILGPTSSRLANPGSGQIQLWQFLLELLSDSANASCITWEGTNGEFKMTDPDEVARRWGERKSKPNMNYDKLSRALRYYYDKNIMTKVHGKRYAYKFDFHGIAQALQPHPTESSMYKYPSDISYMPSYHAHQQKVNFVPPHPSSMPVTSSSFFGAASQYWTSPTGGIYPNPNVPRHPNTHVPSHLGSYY
In a few lines:
(§1)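 Human transcription factors were made in yeast as GST fusions, captured on glutathione beads and barcoded with DNA. With a tag-only sample included, the pool was incubated with 200 nmole of a random double-stranded 16-mer DNA library in Tris/NaCl/DTT/glycerol buffer at room temperature for 30 min, then crosslinked with 0.1% formaldehyde after washing, ligated by proximity, amplified and sequenced. For binding signal, each hexamer's read frequency for a factor is divided by its frequency for the tag-only sample.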

The target in assay [2] is T2, EHF (Homo sapiens, UniProt Q9NZC4 1-300).
T2 sequence: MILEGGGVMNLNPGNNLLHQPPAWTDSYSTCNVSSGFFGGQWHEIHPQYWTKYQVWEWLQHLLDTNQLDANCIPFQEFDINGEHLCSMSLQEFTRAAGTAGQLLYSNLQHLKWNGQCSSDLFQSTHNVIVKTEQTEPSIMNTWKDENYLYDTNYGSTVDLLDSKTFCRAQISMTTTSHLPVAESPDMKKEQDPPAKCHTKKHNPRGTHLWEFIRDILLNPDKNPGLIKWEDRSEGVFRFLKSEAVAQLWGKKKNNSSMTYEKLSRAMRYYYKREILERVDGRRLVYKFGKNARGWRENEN
In a few lines:
as §1

Assay [3] concerns the target T3, SPIC (Homo sapiens, UniProt Q8N5J4 1-248).
T3 sequence: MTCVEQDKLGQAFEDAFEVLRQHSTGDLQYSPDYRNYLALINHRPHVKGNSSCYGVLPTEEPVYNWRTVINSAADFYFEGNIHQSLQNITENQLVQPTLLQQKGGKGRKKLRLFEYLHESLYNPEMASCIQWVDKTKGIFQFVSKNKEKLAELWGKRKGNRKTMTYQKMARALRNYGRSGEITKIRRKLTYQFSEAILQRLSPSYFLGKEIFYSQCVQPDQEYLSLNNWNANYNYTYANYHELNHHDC
The method, boiled down: as §1

Assay [4] deals with ELF4 (Homo sapiens, UniProt Q99607 1-663). The method, boiled down:
as §1

The target of assay [5] is T4, ELK4 (Homo sapiens, UniProt P28324-2 1-405).
T4 sequence: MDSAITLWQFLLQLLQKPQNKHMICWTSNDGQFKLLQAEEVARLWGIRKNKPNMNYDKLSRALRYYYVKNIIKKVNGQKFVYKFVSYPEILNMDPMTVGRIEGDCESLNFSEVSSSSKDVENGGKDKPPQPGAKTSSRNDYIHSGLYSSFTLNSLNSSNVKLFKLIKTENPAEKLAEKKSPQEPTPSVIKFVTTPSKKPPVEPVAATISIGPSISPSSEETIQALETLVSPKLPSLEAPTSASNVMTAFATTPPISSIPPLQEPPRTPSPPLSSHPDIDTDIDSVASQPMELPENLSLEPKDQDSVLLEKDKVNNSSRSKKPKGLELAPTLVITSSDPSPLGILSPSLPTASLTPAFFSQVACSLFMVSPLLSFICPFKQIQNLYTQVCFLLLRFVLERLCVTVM
In a few lines: as §1

The target in assay [6] is T5, ELF3 (Homo sapiens, UniProt P78545 1-371).
T5 sequence: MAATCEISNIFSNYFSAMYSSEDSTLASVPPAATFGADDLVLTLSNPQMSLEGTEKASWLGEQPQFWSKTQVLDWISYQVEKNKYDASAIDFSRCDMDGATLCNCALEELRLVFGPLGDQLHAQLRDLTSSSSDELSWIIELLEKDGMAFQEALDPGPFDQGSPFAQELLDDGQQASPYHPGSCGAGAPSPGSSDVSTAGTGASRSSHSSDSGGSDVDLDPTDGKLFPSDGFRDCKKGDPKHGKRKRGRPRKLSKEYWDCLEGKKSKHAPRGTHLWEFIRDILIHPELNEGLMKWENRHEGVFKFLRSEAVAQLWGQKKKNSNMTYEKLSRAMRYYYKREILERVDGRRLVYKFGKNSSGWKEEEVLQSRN
In a few lines: as §1

Assay [7] concerns the target ETV1 (Homo sapiens, UniProt P50549 1-477). In a few lines: as §1
The target in assay [8] is T6, ERF (Homo sapiens, UniProt P50548 1-548).
T6 sequence: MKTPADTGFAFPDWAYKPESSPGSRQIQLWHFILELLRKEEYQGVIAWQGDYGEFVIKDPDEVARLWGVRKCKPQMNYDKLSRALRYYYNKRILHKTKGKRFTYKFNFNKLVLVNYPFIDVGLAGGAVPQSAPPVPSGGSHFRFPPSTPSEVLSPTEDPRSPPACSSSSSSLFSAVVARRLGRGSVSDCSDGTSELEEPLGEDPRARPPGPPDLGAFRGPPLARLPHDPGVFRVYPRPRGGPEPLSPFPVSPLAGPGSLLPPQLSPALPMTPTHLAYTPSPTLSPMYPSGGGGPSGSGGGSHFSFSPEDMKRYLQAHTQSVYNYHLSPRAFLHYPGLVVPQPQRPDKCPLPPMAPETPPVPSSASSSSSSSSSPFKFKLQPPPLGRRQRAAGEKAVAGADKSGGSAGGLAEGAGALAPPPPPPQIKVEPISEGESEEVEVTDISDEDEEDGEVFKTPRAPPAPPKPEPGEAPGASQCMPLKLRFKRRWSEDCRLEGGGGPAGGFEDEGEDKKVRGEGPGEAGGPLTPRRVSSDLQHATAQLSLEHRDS
The method, boiled down: as §1

In assay [9] the target is T7, ETV3L (Homo sapiens, UniProt Q6ZN32 1-361).
T7 sequence: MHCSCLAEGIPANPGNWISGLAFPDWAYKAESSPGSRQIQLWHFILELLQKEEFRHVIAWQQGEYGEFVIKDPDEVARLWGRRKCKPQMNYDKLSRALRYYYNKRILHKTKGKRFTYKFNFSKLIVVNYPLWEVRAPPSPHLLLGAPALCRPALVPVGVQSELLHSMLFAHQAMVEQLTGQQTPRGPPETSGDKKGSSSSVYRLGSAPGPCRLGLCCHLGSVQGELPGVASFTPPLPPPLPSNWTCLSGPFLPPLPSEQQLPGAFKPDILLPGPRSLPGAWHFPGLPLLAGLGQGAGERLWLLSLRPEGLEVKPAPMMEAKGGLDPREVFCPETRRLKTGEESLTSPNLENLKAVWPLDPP
In a few lines: as §1

For assay [10], the target named is T8, ETV3 (Homo sapiens, UniProt P41162-2 1-143).
T8 sequence: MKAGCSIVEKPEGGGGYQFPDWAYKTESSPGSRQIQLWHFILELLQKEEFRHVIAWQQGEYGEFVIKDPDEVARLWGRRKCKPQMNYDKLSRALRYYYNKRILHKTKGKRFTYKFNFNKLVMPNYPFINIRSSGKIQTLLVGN
In a few lines: as §1

The target in assay [11] is ETV6 (Homo sapiens, UniProt P41212 1-452). The method, boiled down: as §1
The target of assay [12] is ELF1 (Homo sapiens, UniProt P32519 1-619). In a few lines:
as §1

Assay [13] deals with SPIB (Homo sapiens, UniProt Q01892 1-262). In a few lines: as §1
Assay [14] addresses T9, ETV7 (Homo sapiens, UniProt Q9Y603 1-341).
T9 sequence: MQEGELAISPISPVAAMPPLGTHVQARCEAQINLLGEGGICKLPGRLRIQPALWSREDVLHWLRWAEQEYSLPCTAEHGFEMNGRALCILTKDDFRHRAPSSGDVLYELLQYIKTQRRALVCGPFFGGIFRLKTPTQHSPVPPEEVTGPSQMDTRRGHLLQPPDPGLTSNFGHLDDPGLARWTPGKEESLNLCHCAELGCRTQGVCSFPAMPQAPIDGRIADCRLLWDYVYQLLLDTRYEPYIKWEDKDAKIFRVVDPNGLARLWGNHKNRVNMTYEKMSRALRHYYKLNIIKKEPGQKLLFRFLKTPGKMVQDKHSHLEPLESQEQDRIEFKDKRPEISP
In a few lines: as §1

Sequence of ETV1 (P50549 whole entry): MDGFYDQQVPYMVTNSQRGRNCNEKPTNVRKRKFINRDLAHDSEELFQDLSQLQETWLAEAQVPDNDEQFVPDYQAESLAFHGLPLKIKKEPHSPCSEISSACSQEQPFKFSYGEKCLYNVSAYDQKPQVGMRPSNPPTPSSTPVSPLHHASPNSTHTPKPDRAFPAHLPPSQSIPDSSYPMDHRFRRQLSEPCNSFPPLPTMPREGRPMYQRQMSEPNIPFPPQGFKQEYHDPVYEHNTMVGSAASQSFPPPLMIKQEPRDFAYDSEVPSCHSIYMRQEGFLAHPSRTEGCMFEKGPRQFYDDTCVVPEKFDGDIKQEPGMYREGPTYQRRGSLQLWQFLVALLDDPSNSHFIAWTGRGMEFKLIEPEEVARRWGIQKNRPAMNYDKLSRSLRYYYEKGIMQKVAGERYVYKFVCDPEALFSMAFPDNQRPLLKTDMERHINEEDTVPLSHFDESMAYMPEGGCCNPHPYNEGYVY
Sequence of ELF1 (P32519 whole entry): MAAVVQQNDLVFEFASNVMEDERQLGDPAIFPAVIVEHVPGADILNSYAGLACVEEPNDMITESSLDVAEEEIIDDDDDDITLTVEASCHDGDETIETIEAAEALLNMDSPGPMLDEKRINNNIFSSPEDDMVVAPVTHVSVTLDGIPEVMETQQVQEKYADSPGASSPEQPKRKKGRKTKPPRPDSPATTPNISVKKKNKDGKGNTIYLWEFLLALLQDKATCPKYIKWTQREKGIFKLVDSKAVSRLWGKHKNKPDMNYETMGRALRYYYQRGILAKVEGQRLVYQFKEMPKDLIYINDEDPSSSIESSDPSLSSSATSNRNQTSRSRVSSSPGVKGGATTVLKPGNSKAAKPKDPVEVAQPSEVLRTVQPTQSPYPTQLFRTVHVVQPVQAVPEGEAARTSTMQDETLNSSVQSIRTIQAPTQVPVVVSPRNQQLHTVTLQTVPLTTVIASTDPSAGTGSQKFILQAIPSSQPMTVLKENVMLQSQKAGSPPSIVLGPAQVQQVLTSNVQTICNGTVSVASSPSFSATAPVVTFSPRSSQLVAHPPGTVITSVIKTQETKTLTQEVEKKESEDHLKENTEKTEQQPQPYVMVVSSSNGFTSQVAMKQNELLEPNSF
Sequence of ELF4 (Q99607 whole entry): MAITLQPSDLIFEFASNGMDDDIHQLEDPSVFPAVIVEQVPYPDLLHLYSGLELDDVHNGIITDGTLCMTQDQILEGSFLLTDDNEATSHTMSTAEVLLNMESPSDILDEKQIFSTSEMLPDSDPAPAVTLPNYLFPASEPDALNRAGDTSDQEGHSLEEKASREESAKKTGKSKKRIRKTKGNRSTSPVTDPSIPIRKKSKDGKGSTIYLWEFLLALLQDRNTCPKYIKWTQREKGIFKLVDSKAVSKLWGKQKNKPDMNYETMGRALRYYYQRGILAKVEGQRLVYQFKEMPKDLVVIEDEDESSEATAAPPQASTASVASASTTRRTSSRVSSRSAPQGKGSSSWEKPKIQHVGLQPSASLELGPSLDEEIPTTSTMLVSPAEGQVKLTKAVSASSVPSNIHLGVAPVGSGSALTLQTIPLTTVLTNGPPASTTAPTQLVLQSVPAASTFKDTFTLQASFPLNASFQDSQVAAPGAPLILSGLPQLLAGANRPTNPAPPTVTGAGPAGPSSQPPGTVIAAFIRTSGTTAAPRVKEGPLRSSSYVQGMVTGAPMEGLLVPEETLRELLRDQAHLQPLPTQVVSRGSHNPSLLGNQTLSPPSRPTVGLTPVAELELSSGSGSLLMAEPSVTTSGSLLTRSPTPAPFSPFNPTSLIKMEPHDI
Sequence of ETV6 (P41212 whole entry): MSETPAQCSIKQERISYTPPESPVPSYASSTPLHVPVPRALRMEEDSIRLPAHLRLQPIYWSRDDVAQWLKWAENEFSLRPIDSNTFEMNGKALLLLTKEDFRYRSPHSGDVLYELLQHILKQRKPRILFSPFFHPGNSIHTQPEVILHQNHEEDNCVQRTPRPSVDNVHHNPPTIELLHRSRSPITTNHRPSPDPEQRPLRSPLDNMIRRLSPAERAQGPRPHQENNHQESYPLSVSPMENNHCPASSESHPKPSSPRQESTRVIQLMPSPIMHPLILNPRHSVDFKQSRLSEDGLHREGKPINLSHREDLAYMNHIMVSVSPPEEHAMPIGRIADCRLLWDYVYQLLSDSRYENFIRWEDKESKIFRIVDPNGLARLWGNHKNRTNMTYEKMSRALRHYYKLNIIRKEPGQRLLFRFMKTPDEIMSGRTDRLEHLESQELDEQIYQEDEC
Sequence of SPIB (Q01892 whole entry): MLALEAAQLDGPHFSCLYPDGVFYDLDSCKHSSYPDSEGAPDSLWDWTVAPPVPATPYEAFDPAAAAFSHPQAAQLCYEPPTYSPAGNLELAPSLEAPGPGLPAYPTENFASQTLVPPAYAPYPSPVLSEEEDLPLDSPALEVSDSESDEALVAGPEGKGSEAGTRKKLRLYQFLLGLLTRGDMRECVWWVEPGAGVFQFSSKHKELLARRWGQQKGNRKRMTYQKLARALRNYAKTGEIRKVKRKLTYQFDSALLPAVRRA

On to GCTAGG, for which the binding signal in assay [1] is 1.01 fold enrichment (6-mer frequency, TF over GST control); in assay [2] it was 1.12 fold enrichment (6-mer frequency, TF over GST control); in [3], 1.03 fold enrichment (6-mer frequency, TF over GST control); in assay [4], 1.06 fold enrichment (6-mer frequency, TF over GST control); in assay [5] it was 1.08 fold enrichment (6-mer frequency, TF over GST control); in assay [6] it was 1.14 fold enrichment (6-mer frequency, TF over GST control). The binding signal is 1 fold enrichment (6-mer frequency, TF over GST control) in assay [7]; 1.01 fold enrichment (6-mer frequency, TF over GST control) in assay [8]; 1.06 fold enrichment (6-mer frequency, TF over GST control) in assay [9]; 1.03 fold enrichment (6-mer frequency, TF over GST control) in [10]; 1.07 fold enrichment (6-mer frequency, TF over GST control) in assay [11].

Turning to TTGGAT, the binding signal is 1.02 fold enrichment (6-mer frequency, TF over GST control) in [1]; 1.01 fold enrichment (6-mer frequency, TF over GST control) in assay [12]; 1.07 fold enrichment (6-mer frequency, TF over GST control) in assay [13]; 1.04 fold enrichment (6-mer frequency, TF over GST control) in assay [5]; 1.04 fold enrichment (6-mer frequency, TF over GST control) in [6]; 1.01 fold enrichment (6-mer frequency, TF over GST control) in [14].
